Measured values published in ChEMBL document CHEMBL4513216, “Probing the Open Global Health Chemical Diversity Library for Multistage-Active Starting Points for Next-Generation Antimalarials” (ACS Infect Dis, 2020).
About 2,100 (3.2%) of roughly 65,000 compounds showed an effect of 50% or more. The median lay at about -52%. The full list was thinned out, with strong results kept by preference.

Each molecule was assayed on Plasmodium falciparum (assay: Screen against P. falciparum Asexual Blood Stage (ABS), at 5uM). Settings: tested at 5 uM.
Format: functional, Dd2

SMILES | INHIBITION
CNc1nc2cn(C3CCCC3)c(=O)c-2c[nH]1 | -45.905%
CC1(c2ccccc2)CCCN(Cc2nnc(-c3cccnc3)o2)C1 (stereo not drawn) | -119%
Cc1nc(C)n(CC2CCCN2CCCOc2ccc(C#N)cc2)n1 (stereo not drawn) | -33.2%
OCC1(Cc2ccccc2F)CCCN(c2ccc3ccccc3n2)C1 (stereo not drawn) | -37.1%
COc1ccc(C(O)CN2CC(n3nc(C)cc3C)C2)cc1 (stereo not drawn) | 49.2%
CC(NC(=O)NCCCn1cncn1)c1ccncc1 (stereo not drawn) | -85.1%
CCc1nc2ccccc2c(=O)n1CC1(O)CCN(S(C)(=O)=O)CC1 | -59.6%
c1ccc(C[C@H]2CN(Cc3nccs3)CC[C@H]2OCC2CC2)cc1 | 40.9%
CC(C)N(C)Cc1cncc2c1CCN(C(=O)c1ccccc1F)C2 | -44.1%
Cn1cc(N2CC3(CCN(C(=O)c4cccn4C)CC3)OCC2=O)cn1 | -94.7%
CC(C)[C@@H]1CN(Cc2ccsc2)C[C@H]1NS(=O)(=O)N(C)C | 66.3%
Cc1cc(C(=O)NC2CCCc3c2cnn3-c2cccc(C)c2C)[nH]n1 (stereo not drawn) | -1.74%
CCc1c(C)nc2cc(C3CCN(Cc4ccccc4F)C3)nn2c1O (stereo not drawn) | 51.6%
COCCNC(=O)c1nnc2ccc(N3CCOCC3)cc2n1 | -19.6%
CC(C)(C)n1ncc2c(=O)[nH]c(N3CCC4(CCCCC4)C3)nc21 | 52.6%
OCc1cn([C@@H]2c3ccccc3C3(CCNCC3)[C@H]2O)nn1 | -114%
NC(=O)CCNC(=O)NCC1(c2ccccc2Cl)CCC1 | -18.5%
CS(=O)(=O)CCNC(=O)c1ccc(-c2ccco2)[nH]c1=O | -78.3%
COc1cc(C(C)NCc2scnc2C)ccc1SC(F)F (stereo not drawn) | 19.3%
Cc1cc(C(F)(F)F)nc(CNC(=O)CCn2cccn2)n1 | -223%
COCCN(CCOC)C(=O)c1cnn(C)c1C | -57.9%
Cc1nc(CN2CCC(c3nc4cc(Cl)ccc4o3)CC2)oc1C | -53.1%

SMILES | INHIBITION
CNS(=O)(=O)c1cccc(C(C)NCc2ccco2)c1 (stereo not drawn) | 2.96%
Cn1ccc(C(=O)NCc2cccc(NC(=O)C3CCC3)c2)cc1=O | -218%
CS(=O)(=O)NCCCN1CCCCC1c1cc2ccccc2[nH]1 (stereo not drawn) | 58.9%
COc1ccc(CN2CCC3(CC2)CCN(c2ncccn2)CC3)cc1 | -85.1%
CC(C)(C)OC(=O)NC1CCCN(Cc2cccc(O)c2)C1 (stereo not drawn) | 51.7%
O=c1[nH][nH]cc1-c1ccnc(NCCN2CCCCC2)n1 | -153%
CC(C)CCN1CCc2nc(N3CCOCC3)nc(NC(C)C)c2C1 | 8.26%
Cc1cccc(CNC2CCCc3c2cnn3C)c1 (stereo not drawn) | -37.4%
Cc1ccc(C(=O)N2CCC(Oc3ccc(C)c(C)c3)CC2)c(=O)[nH]1 | -19.9%
CCN(CC)C(=O)CCc1nc(-c2cnn3c(C)cc(C)nc23)no1 | -59.8%
COc1cc(C(=O)N2CC3(CCNCC3)c3cc(Cl)ccc32)ccn1 | 65.4%
COC(=O)NCC(=O)NC(c1ccc(Cl)cc1)C(F)(F)F (stereo not drawn) | 38%
Cn1c2ccccc2c2ncn(CCN3CCOCC3)c(=O)c21 | -57.9%
CCN1CCOC(CNCc2ccccc2OCc2ccncc2)C1 (stereo not drawn) | 55.3%
CCc1nnc2n1CCN(C(C(=O)NC1CC1)c1ccccc1)C2 (stereo not drawn) | -119%
CCCN1CCC(NC(=O)c2csc(C)c2C)CC1 | -48.6%
COC[C@]1(O)CCN(C2CCN(c3ccc(F)c(F)c3)CC2)CC1(C)C | 63.1%
CN1CCN(CCNC(=O)C(OC2CCCC2)c2ccccc2)CC1 (stereo not drawn) | 39.2%
Cc1ncc2c(n1)CN(Cc1nnc(Cc3ccccc3)o1)CC2 | -25%
Cc1ccc(-c2noc(CN3CCOC(CN(C)C)C3)n2)cc1F (stereo not drawn) | 53.2%
COCCN1CCO[C@H]2CN(C(=O)c3cccs3)C[C@H]21 | -92.4%
Cc1nc(CN2CCCC(c3cc(C(F)(F)F)[nH]n3)C2)cs1 (stereo not drawn) | -50.2%

SMILES | INHIBITION
O=C(C1NCCc2[nH]cnc21)N1CCC2(C=Cc3ccccc32)CC1 (stereo not drawn) | -16.1%
CCOc1ncccc1CNC(=O)Nc1ccc(CC)cc1 | -138%
O=C1N(Cc2ccc(F)cc2)CCCC12CCN(C1CCSCC1)C2 (stereo not drawn) | 9.56%
N#Cc1cn(C2CC2)c(=O)n(CC(O)c2ccccc2F)c1=O (stereo not drawn) | -128%
CC(C)c1ncc2c(n1)CN(CC(=O)Nc1ccncc1)CC2 | -23.6%
N#CCCN(C(=O)CN1CCCC1c1cccs1)c1ccccc1F (stereo not drawn) | 40%
c1ccc(Oc2cc(CNCC3CNc4ccnn4C3)ccn2)cc1 (stereo not drawn) | 53.3%
CS(=O)(=O)N1CC2(CCCN2Cc2ccc(Cl)cc2)Cc2ccccc21 (stereo not drawn) | -33%
CC(C)c1nc(CN2CCCC2CN2CCCC2)cs1 (stereo not drawn) | 68%
CCOCCN1CCN(C=C2NN=C(c3occc3C)O2)CC1 | -7.75%
CS(=O)(=O)NCCCN1CCCC1c1cccc(Br)c1 (stereo not drawn) | 65.4%
CC(C)n1nc(Cn2cccc2)c2c1CN(Cc1ccoc1)C2 | -92.6%
Cc1ccc(Oc2c(F)cccc2OC[C@@H](N)CC(C)C)cc1 | 65.9%
CCOc1cccc2c1OCC(=O)N(c1ccc3c(c1)OCCO3)C2 | -105%
Cc1cccc(C(C(=O)NC(C)(C)CN2CCOCC2)N(C)C)c1 (stereo not drawn) | 32%
Cc1cc(C(=O)N2CCNC(=O)C2)c(C)n1Cc1ccccn1 | -68.6%
COCCN1CCC(NC(=O)NCC2(c3cccc(F)c3)CC2)C1 (stereo not drawn) | -77.2%
CNC(=O)c1cc2c(nc1NCC(C)C)CCN(c1ncccn1)CC2 | -98.4%
CCOc1ccc(Cl)cc1C1CCCCN1 (stereo not drawn) | 68.8%
Cc1cnc(NCc2csc(C(C)C)n2)nc1-c1cnn(C)c1 | -52.9%
COc1ccc(CNCCc2cc(F)cc3c2OCOC3)cc1OC | 21.3%
CC(=O)c1ccc(OCC(=O)NS(=O)(=O)c2ccc(C)s2)cc1 | -93.5%

SMILES | INHIBITION
CS(=O)(=O)N1CC2(CCCN(CC3CC3)C2)Cc2ccccc21 (stereo not drawn) | 69.8%
CC(C)(C)c1nnnn1CC(=O)N(CCC#N)c1ccccc1 | -55.4%
COCc1nc(C(=O)N2CCCC2Cn2cc(C)cn2)cs1 (stereo not drawn) | -179%
O=C(Cc1ccsc1)N1CCC(c2noc(-c3cccnc3)n2)CC1 | -53.4%
Cc1cccc(CNC(C)c2ccc(OCC(=O)NC3CC3)cc2)c1 (stereo not drawn) | -21%
Cc1ccc(C(=O)N2C[C@H]3CCC[C@@]3(COCC3CCOCC3)C2)o1 | -35.2%
Cc1cc(C(=O)N2CCCC3(COCCN(CCN(C)C)C3)C2)no1 (stereo not drawn) | -49.7%
CCCOc1ncccc1CNc1nnc(C)c(C)c1C#N | -121%
CN1CCOC(CNC(=O)COc2ccc(F)cc2F)C1 (stereo not drawn) | -69.6%
Cc1ccc(CN(CCCN2CCOCC2)Cc2cnn(C)c2)o1 | -2.55%
Cc1cnn(CC2CCCN2C(=O)c2ccc(OC(C)C)nc2)c1 (stereo not drawn) | -94.7%
O=C(NC1CC1)N1CCOCC2(C1)CN(c1ccccc1)C(=O)CO2 (stereo not drawn) | -77.9%
CCc1nc(CNc2cc(C)nc(-c3cccnc3)n2)cs1 | -19.9%
Cc1oc(-c2cccc(F)c2F)nc1CN(C)CCO | -82.7%
CCC(NC(=O)COC)c1ccccc1OCC(=O)N1CCCC1 (stereo not drawn) | -191%
CCc1ccc(C2CC(=O)Nc3c2c(=O)[nH]n3C(C)C)cc1 (stereo not drawn) | -113%
CCC1CN(C)c2ccccc2CN1C(=O)Nc1cccc(F)c1 (stereo not drawn) | -107%
CCOC(=O)N1CCN(C(=O)c2cc(OCC)c3ccoc3c2)CC1 | -79%
Cc1ccc2c(c1)OCCCC2NCc1nnc2n1CCCCC2 (stereo not drawn) | -139%
COc1cc(F)c(S(=O)(=O)N2CCN(C)Cc3ccccc32)cc1OC | 13.8%
Cc1ccccc1OCC1CCCN(C(=O)CNC(=O)N(C)C)C1 (stereo not drawn) | -158%
Cc1noc(C)c1CC(=O)N1CCc2sccc2C1 | -48.1%

SMILES | INHIBITION
CN(C)[C@@H]1CCN(C(=O)c2cccn2C)[C@H]1Cc1cnn(C)c1 | -109%
COc1cc(CNCC(O)c2ccccc2)cc2c1OCO2 (stereo not drawn) | 61.1%
COc1ccc(C(NCc2cccc(C#N)c2)C(C)C)cc1 (stereo not drawn) | -11.2%
CSc1ccc(C(CNC(=O)C2CC2)N2CCc3sccc3C2)cc1 (stereo not drawn) | 20.6%
Cc1cc(S(=O)(=O)N2CCCN3CCCC3C2)ccc1F (stereo not drawn) | 69.1%
O=C(c1n[nH]c(=O)c2ccccc12)N1CCC(O)(CN2CCOCC2)C1 (stereo not drawn) | -74.2%
COCCOc1ccc(CNc2nc3ccccc3nc2N)cn1 | -49.5%
c1cnnc(N2CCCC2CNCc2nc3ccccc3o2)c1 (stereo not drawn) | -31.6%
CCCn1cc(CNCC(c2ccc(C)s2)N2CCOCC2)cn1 (stereo not drawn) | 56.8%
CCN(C1CCN(Cc2ncc(C(C)(C)C)o2)CC1)S(C)(=O)=O | -26.2%
Cc1cc(C(=O)N(CCN(C)C)Cc2ccc(Cl)cc2)no1 | 53.4%
CN1CCN(c2ccccc2NC(=O)c2ccco2)CC1 | 32.7%
CCc1c(C)nc2ccccc2c1N1CCC(NC(C)=O)CC1 | 24.4%
CCCn1nc2c(cc1=O)CN(c1ncnc3sccc13)CC2 | -82.2%
c1ncc2c(n1)CN(Cc1nc(-c3ccoc3)no1)CC2 | 58.7%
O=C(Nc1ccc(F)cc1)N1C[C@@H]2CC[C@H]1CN(Cc1cccnc1)C2 | -74.3%
Cc1ccccc1CN1CCN(C(=O)c2ccn(C(C)(C)C)c2)CC1 | 2.14%
NCC1Cc2cc(-c3cncc(C(=O)N4CCOCC4)n3)cc(Cl)c2O1 (stereo not drawn) | -15.2%
c1csc(CCNc2nc(-c3ccncc3)nc3c2CCNCC3)c1 | 53.5%
O=C(Cc1ccc2c(c1)CCCC2)N[C@@H]1CC[C@@H](n2ccnc2)[C@@H]1O | -119%
